PubChem BioAssay AID1159580 (chemical genetic matrix, 2015)
“And” between values parts separate entries of the source, which are not always exact repeats. Identical values can stand only once. The campaign covered roughly 5,500 compounds. About 2,000 (36%) were called active. About 18% were inconclusive and are not listed. Cut-off read from the data, not from the text of the source: active = normalized growth mostly below about 0.91 (no sharp cut-off); inconclusive = no clear call, values can overlap the other calls; inactive = mostly above about 0.92. Some of the results follow.

Assay: chemical genetic growth profiling, strain panel (AID 1159580);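 note: tested at 20 µM; growth read once vehicle control cultures reached saturation at 30 °C; 1 = growth at the plate median or of vehicle wells; lower values mean less growth of the strain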
Details: S. cerevisiae deletion strains, growth OD

Measured: normalized growth

C[C@]12C=CC(=O)C=C1CCC1C2CC[C@]2(C)C(=O)CCC12 (stereo partly drawn)
inactive: locus YAL021C, strain ccr4, hits give low values 0.97 | locus YAL026C, strain drs2, hits give low values 0.983 | locus YAL030W, strain snc1, hits give low values 0.976 | locus YBL061C, strain skt5, hits give low values 0.971 | locus YBR009C, strain hhf1, hits give low values 0.966 | locus YBR021W, strain FUR4, hits give low values 0.986 | locus YBR023C, strain chs3, hits give low values 0.979 | locus YBR171W, strain sec66, hits give low values 0.987 | locus YBR229C, strain ROT2, hits give low values 0.992 | locus YBR231C, strain swc5, hits give low values 0.982 | locus YBR279W, strain paf1, hits give low values 0.982 | locus YCL011C, strain gbp2, hits give low values 0.988 | locus YCL016C, strain dcc1, hits give low values 0.976 | locus YCL029C, strain bik1, hits give low values 0.992 | locus YCL061C, strain MRC1, hits give low values 0.972 | locus YCL069W, strain vba3, hits give low values 0.981 | locus YCR088W, strain abp1, hits give low values 0.98 | locus YDL005C, strain med2, hits give low values 0.977 | locus YDL035C, strain GPR1, hits give low values 1.03 | locus YDL040C, strain nat1, hits give low values 0.985 | locus YDL074C, strain BRE1, hits give low values 1.01 | locus YDL101C, strain DUN1, hits give low values 1.01 | locus YDL134C, strain PPH21, hits give low values 1.01 | locus YDL185W, strain tfp1, hits give low values 1 | locus YDL192W, strain arf1, hits give low values 0.981 | locus YDR001C, strain nth1, hits give low values 0.984 | locus YDR069C, strain doa4, hits give low values 0.978 | locus YDR101C, strain arx1, hits give low values 0.981 | locus YDR137W, strain rgp1, hits give low values 1.04 | locus YDR150W, strain NUM1, hits give low values 1.01 | locus YDR159W, strain sac3, hits give low values 0.928 | locus YDR162C, strain NBP2, hits give low values 1.03 | locus YDR195W, strain ref2 0.935 | locus YDR297W, strain sur2, hits give low values 0.972 | locus YDR318W, strain mcm21, hits give low values 0.992 | locus YDR334W, strain swr1, hits give low values 0.976 | locus YDR335W, strain msn5, hits give low values 0.988 | locus YDR388W, hits give low values 0.981 | locus YDR392W, strain spt3, hits give low values 0.877 | locus YDR502C, strain sam2, hits give low values 0.976 | locus YEL003W, strain gim4, hits give low values 0.988 | locus YEL037C, strain rad23, hits give low values 0.989 | locus YEL061C, strain CIN8 (second series), hits give low values 0.988 | locus YEL061C, strain CIN8, hits give low values 0.995 | locus YER015W, strain faa2, hits give low values 0.981 | locus YER016W, strain bim1, hits give low values 0.981 | locus YER110C, hits give low values 0.984 | locus YER111C, strain swi4, hits give low values 0.986 | locus YER155C, strain BEM2 (second series), hits give low values 0.949 | locus YER155C, strain BEM2, hits give low values 0.979 | locus YER167W, strain BCK2, hits give low values 0.986 | locus YFR010W, strain ubp6, hits give low values 0.988 | locus YGL078C, strain dbp3, hits give low values 0.986 | locus YGL086W, strain mad1, hits give low values 0.983 | locus YGL167C, strain pmr1, hits give low values 0.976 | locus YGL173C, strain kem1, hits give low values 0.98 | locus YGL227W, strain vid30, hits give low values 0.984 | locus YGL240W, strain doc1, hits give low values 0.926 | locus YGL248W, strain PDE1, hits give low values 0.995 | locus YGL253W, strain hxk2, hits give low values 0.987 | locus YGR078C, strain PAC10, hits give low values 1.02 | locus YGR135W, strain pre9, hits give low values 0.996 | locus YGR229C, strain SMI1, hits give low values 1.07 | locus YGR252W, strain gcn5, hits give low values 0.988 | locus YHR013C, strain ard1, hits give low values 0.951 | locus YHR027C, strain rpn1, hits give low values 0.99 | locus YHR030C, strain SLT2, hits give low values 1.01 and 0.976 | locus YHR079C, strain IRE1 (second series), hits give low values 0.987 | locus YHR079C, strain IRE1, hits give low values 0.978 | locus YHR094C, strain hxt1, hits give low values 0.981 | locus YHR129C, strain ARP1, hits give low values 1 | locus YHR142W, strain chs7, hits give low values 0.995 | locus YHR200W, strain rpn10, hits give low values 0.976 | locus YIL066C, strain RNR3, hits give low values 1.01 | locus YIL073C, strain SPO22, hits give low values 1.04 | locus YIL125W, strain kgd1, hits give low values 0.975 | locus YIR030C, strain dcg1, hits give low values 0.992 | locus YJL092W, strain hpr5, hits give low values 0.985 | locus YJL095W, strain BCK1 (second series), hits give low values 0.98 | locus YJL095W, strain BCK1, hits give low values 1 and 0.98 | locus YJL115W, strain asf1, hits give low values 0.977 | locus YJL129C, strain trk1, hits give low values 0.985 | locus YJL134W, strain LCB3, hits give low values 1.01 | locus YJL154C, strain vps35, hits give low values 0.998 | locus YJL164C, strain tpk1, hits give low values 0.976 | locus YJL166W, strain qcr8, hits give low values 0.957 | locus YJL168C, strain set2, hits give low values 0.978 | locus YJL187C, strain SWE1 (second series), hits give low values 1.02 | locus YJL187C, strain SWE1, hits give low values 0.979 | locus YJR043C, strain POL32, hits give low values 1.03 | locus YJR066W, strain TOR1, hits give low values 0.937 | locus YKL009W, strain mrt4, hits give low values 1 | locus YKL068W, hits give low values 1 | locus YKL085W, strain MDH1 (second series), hits give low values 0.993 | locus YKL085W, strain MDH1, hits give low values 0.993 | locus YKL160W, strain elf1, hits give low values 0.985 | locus YKR001C, strain vps1, hits give low values 0.986 | locus YKR026C, strain gcn3, hits give low values 0.962 | locus YKR091W, strain srl3, hits give low values 0.976 | locus YLL001W, strain dnm1, hits give low values 0.969 | locus YLL026W, hits give low values 0.981 | locus YLL041C, strain sdh2, hits give low values 0.981 | locus YLR027C, strain aat2, hits give low values 0.984 | locus YLR039C, strain RIC1, hits give low values 1.27 | locus YLR058C, strain SHM2, hits give low values 0.993 | locus YLR102C, strain apc9, hits give low values 0.997 | locus YLR113W, strain HOG1, hits give low values 0.966 | locus YLR221C, strain rsa3, hits give low values 0.977 | locus YLR258W, strain gsy2, hits give low values 0.973 | locus YLR262C, strain YPT6 (second series), hits give low values 1.05 | locus YLR262C, strain YPT6, hits give low values 1.23 | locus YLR268W, strain sec22, hits give low values 0.997 | locus YLR320W, strain mms22, hits give low values 0.946 | locus YLR330W, strain CHS5, hits give low values 1 | locus YLR342W, strain FKS1 (second series), hits give low values 0.958 | locus YLR342W, strain FKS1, hits give low values 0.976 | locus YLR357W, strain rsc2, hits give low values 1.01 | locus YLR370C, strain arc18, hits give low values 0.977 | locus YLR371W, strain rom2, hits give low values 0.993 | locus YLR384C, strain iki3, hits give low values 0.983 | locus YLR418C, strain cdc73, hits give low values 0.968 | locus YML016C, strain PPZ1, hits give low values 0.994 | locus YML032C, strain rad52, hits give low values 0.996 | locus YML120C, strain ndi1, hits give low values 0.983 | locus YML124C, strain tub3, hits give low values 0.982 | locus YMR058W, strain fet3, hits give low values 0.979 | locus YMR078C, strain ctf18, hits give low values 0.974 | locus YMR125W, strain sto1, hits give low values 0.997 | locus YMR129W, hits give low values 0.991 | locus YMR205C, strain PFK2, hits give low values 0.963 | locus YMR223W, strain ubp8, hits give low values 0.98 | locus YMR231W, strain pep5, hits give low values 0.986 | locus YMR263W, strain SAP30, hits give low values 0.99 | locus YMR307W, strain GAS1, hits give low values 1.16 | locus YNL067W, strain RPL9B, hits give low values 1.02 | locus YNL071W, strain lat1, hits give low values 0.977 | locus YNL128W, strain TEP1, hits give low values 1.02 | locus YNL153C, strain GIM3, hits give low values 1.01 | locus YNL183C, strain NPR1, hits give low values 0.897 | locus YNL209W, strain ssb2, hits give low values 0.985 | locus YNL233W, strain BNI4, hits give low values 0.994 | locus YNL248C, strain rpa49, hits give low values 0.991 | locus YNL250W, strain rad50, hits give low values 0.99 | locus YNL271C, strain bni1, hits give low values 0.989 | locus YNL298W, strain CLA4, hits give low values 0.981 | locus YNL307C, strain MCK1, hits give low values 0.982 | locus YNL322C, strain KRE1 (second series), hits give low values 0.978 | locus YNR049C, strain mso1, hits give low values 0.983 | locus YNR052C, strain pop2, hits give low values 0.989 | locus YOL006C, strain TOP1, hits give low values 0.98 | locus YOL012C, strain htz1 1.46 | locus YOL147C, strain pex11, hits give low values 0.997 | locus YOR001W, strain rrp6, hits give low values 0.98 | locus YOR061W, strain CKA2, hits give low values 0.996 | locus YOR069W, strain VPS5, hits give low values 0.998 | locus YOR070C, strain gyp1, hits give low values 0.989 | locus YOR080W, strain dia2, hits give low values 0.972 | locus YOR083W, strain WHI5, hits give low values 0.983 | locus YOR106W, strain vam3, hits give low values 0.982 | locus YOR136W, strain idh2, hits give low values 0.987 | locus YOR144C, strain elg1, hits give low values 0.977 | locus YOR184W, strain ser1, hits give low values 0.985 | locus YOR231W, strain MKK1, hits give low values 0.98 | locus YOR265W, strain rbl2, hits give low values 0.983 | locus YOR270C, strain vph1, hits give low values 0.941 | locus YOR290C, strain snf2, hits give low values 0.943 | locus YOR316C, strain cot1, hits give low values 0.984 | locus YPL051W, strain arl3, hits give low values 0.998 | locus YPL055C, strain LGE1, hits give low values 1.02 | locus YPL078C, strain atp4, hits give low values 0.989 | locus YPL106C, strain sse1, hits give low values 0.958 | locus YPL240C, strain hsp82, hits give low values 0.965 | locus YPL256C, strain CLN2, hits give low values 0.98 | locus YPR119W, strain clb2, hits give low values 0.975 | locus YPR141C, strain kar3, hits give low values 0.982 | locus YPR163C, strain tif3, hits give low values 0.992 | locus YPR167C, strain met16, hits give low values 0.981 | strain wtn01, hits give low values 0.99
